Experimental findings from PMC8384837, “Expanding the binding specificity for RNA recognition by a PUF domain” are described below.

Holding throughout (assay): yeast three-hybrid, YBZ-1, SC-Leu-His + 0.5 mM 3-AT, 4 days
What all share (settings): tags: N-Gal4 AD-HA kept; label: inside an RPR1-promoter hybrid RNA with tandem MS2 sites; ssRNA

For one experiment, the target named is PUM1 PUF domain R5-QAK (Homo sapiens, UniProt Q14671 828-1176, C1007Q;R1008A;Q1011K). The gist of the method:
(§1)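 Pumilio-1 PUF domain libraries, randomized (NNK) at the three base-contacting residues of each repeat, were co-expressed with matching RNA elements from a centromeric plasmid in strain YBZ-1 (LexA–MS2 coat fusion, HIS3 reporter). Transformants were plated on SC-Leu (input) and SC-Leu-His + 0.5 mM 3-AT (selection) for four days, and repeat regions were PCR-amplified and Illumina-sequenced. The interaction score is the log2 change in variant frequency from input to selection, with pseudocount 1 where absent.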

The target of another experiment is PUM1 PUF domain R5-LNR (Homo sapiens, UniProt Q14671 828-1176, C1007L;R1008N;Q1011R). The method, boiled down: as §1
The target of another experiment is PUM1 PUF domain R5-RDR (Homo sapiens, UniProt Q14671 828-1176, C1007R;R1008D;Q1011R). The gist of the method: as §1
In a further experiment the target is PUM1 PUF domain R3-LWG (Homo sapiens, UniProt Q14671 828-1176, C935L;R936W;Q939G). The gist of the method:
as §1

A further experiment has as its target PUM1 PUF domain R3-GYW (Homo sapiens, UniProt Q14671 828-1176, C935G;R936Y;Q939W). The gist of the method:
as §1

Another experiment addresses PUM1 PUF domain R8-PKR (Homo sapiens, UniProt Q14671 828-1176, N1122P;Y1123K;Q1126R). The gist of the method: as §1
Another experiment concerns the target PUM1 PUF domain R8-GWR (Homo sapiens, UniProt Q14671 828-1176, N1122G;Y1123W;Q1126R). The method, boiled down:
as §1

In another experiment the target is PUM1 PUF domain R5-IHE (Homo sapiens, UniProt Q14671 828-1176, C1007I;R1008H;Q1011E). The gist of the method: as §1
The target in another experiment is PUM1 PUF domain R7-QNE (Homo sapiens, UniProt Q14671 828-1176, S1079Q). The gist of the method:
as §1

Another experiment has as its target PUM1 PUF domain R1-ERV (Homo sapiens, UniProt Q14671 828-1176, S863E;Q867V). The gist of the method:
as §1

“GGCUAGAACUAGUGGAUCCCCCGGCGCCCGGCGGCUCGAGCCCGGGUAAGUGUUAAUAGUCUGCAUGCCGCCGGGCGCCAUGCCUGCAGGUCGACUCUAGAAAACAUG”: the binding signal with PUM1 PUF domain R5-QAK is 3.34 log2 enrichment (interaction score); in the experiment with PUM1 PUF domain R5-LNR, 4.82 log2 enrichment (interaction score).

Turning to “GGCUAGAACUAGUGGAUCCCCCGGCGCCCGGCGGCUCGAGCCCGGGUAAGUGUCAAUAGUCUGCAUGCCGCCGGGCGCCAUGCCUGCAGGUCGACUCUAGAAAACAUG”, in the experiment with PUM1 PUF domain R5-RDR, the binding signal was 3.41 log2 enrichment (interaction score).

As to “GGCUAGAACUAGUGGAUCCCCCGGCGCCCGGCGGCUCGAGCCCGGGUAAGUGUAAUUAGUCUGCAUGCCGCCGGGCGCCAUGCCUGCAGGUCGACUCUAGAAAACAUG”, the binding signal with PUM1 PUF domain R3-LWG was 3.8 log2 enrichment (interaction score); in the experiment with PUM1 PUF domain R3-GYW, 2.62 log2 enrichment (interaction score).

Take “GGCUAGAACUAGUGGAUCCCCCGGCGCCCGGCGGCUCGAGCCCGGGUAAGCGUAAAUAGUCUGCAUGCCGCCGGGCGCCAUGCCUGCAGGUCGACUCUAGAAAACAUG”: the binding signal is 3.72 log2 enrichment (interaction score) with PUM1 PUF domain R8-PKR and 5.66 log2 enrichment (interaction score) with PUM1 PUF domain R8-GWR.

With “GGCUAGAACUAGUGGAUCCCCCGGCGCCCGGCGGCUCGAGCCCGGGUAAGUGUAAGUAGUCUGCAUGCCGCCGGGCGCCAUGCCUGCAGGUCGACUCUAGAAAACAUG”, in the experiment with PUM1 PUF domain R3-LWG, the binding signal was 6.06 log2 enrichment (interaction score).

Take “GGCUAGAACUAGUGGAUCCCCCGGCGCCCGGCGGCUCGAGCCCGGGUAAGUGUAAAUAGUCUGCAUGCCGCCGGGCGCCAUGCCUGCAGGUCGACUCUAGAAAACAUG”: the binding signal with PUM1 PUF domain R8-PKR is 2.74 log2 enrichment (interaction score); in the experiment with PUM1 PUF domain R8-GWR, 5.13 log2 enrichment (interaction score); with PUM1 PUF domain R5-LNR it was 1.95 log2 enrichment (interaction score); in the experiment with PUM1 PUF domain R5-IHE, 3.04 log2 enrichment (interaction score); with PUM1 PUF domain R3-LWG, 2.39 log2 enrichment (interaction score); in the experiment with PUM1 PUF domain R3-GYW, 5.68 log2 enrichment (interaction score). In addition, the binding signal with PUM1 PUF domain R7-QNE is 4.09 log2 enrichment (interaction score).

On to “GGCUAGAACUAGUGGAUCCCCCGGCGCCCGGCGGCUCGAGCCCGGGUAAGUGUAAAUCGUCUGCAUGCCGCCGGGCGCCAUGCCUGCAGGUCGACUCUAGAAAACAUG”, for which the binding signal in the experiment with PUM1 PUF domain R1-ERV is 5.04 log2 enrichment (interaction score).

On to “GGCUAGAACUAGUGGAUCCCCCGGCGCCCGGCGGCUCGAGCCCGGGUAAGUGUGAAUAGUCUGCAUGCCGCCGGGCGCCAUGCCUGCAGGUCGACUCUAGAAAACAUG”, for which the binding signal with PUM1 PUF domain R5-RDR was 2.62 log2 enrichment (interaction score).
